# From ChEMBL document CHEMBL2218924, “A broad activity screen in support of a chemogenomic map for kinase signalling research and drug discovery” (Biochem J, 2013)
# Assays:
# [1] = target: T1, Tyrosine-protein kinase ITK/TSK (Homo sapiens) (UniProt Q08881); settings: at 10 µM
# T1 sequence (whole entry): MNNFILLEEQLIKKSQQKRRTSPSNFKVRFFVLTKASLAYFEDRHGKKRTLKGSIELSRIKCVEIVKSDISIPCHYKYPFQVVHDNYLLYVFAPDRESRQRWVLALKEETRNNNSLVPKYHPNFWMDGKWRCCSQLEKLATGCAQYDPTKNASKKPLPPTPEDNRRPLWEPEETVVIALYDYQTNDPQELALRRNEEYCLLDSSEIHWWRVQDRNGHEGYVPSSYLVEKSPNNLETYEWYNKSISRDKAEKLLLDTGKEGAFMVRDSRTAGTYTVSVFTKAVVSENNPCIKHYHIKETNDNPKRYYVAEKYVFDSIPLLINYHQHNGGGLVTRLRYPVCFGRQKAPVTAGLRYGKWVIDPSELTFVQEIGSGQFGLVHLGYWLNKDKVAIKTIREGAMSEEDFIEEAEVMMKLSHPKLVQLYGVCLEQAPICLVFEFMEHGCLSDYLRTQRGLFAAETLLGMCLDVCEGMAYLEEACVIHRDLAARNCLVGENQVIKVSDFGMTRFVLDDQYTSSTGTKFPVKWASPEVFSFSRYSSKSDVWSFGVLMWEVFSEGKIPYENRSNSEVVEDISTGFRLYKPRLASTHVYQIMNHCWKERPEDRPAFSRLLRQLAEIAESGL
# [2] = target: Tyrosine-protein kinase JAK2 (Homo sapiens) (UniProt O60674); settings: at 1 µM
# Sequence of Tyrosine-protein kinase JAK2 (Homo sapiens) (O60674 whole entry): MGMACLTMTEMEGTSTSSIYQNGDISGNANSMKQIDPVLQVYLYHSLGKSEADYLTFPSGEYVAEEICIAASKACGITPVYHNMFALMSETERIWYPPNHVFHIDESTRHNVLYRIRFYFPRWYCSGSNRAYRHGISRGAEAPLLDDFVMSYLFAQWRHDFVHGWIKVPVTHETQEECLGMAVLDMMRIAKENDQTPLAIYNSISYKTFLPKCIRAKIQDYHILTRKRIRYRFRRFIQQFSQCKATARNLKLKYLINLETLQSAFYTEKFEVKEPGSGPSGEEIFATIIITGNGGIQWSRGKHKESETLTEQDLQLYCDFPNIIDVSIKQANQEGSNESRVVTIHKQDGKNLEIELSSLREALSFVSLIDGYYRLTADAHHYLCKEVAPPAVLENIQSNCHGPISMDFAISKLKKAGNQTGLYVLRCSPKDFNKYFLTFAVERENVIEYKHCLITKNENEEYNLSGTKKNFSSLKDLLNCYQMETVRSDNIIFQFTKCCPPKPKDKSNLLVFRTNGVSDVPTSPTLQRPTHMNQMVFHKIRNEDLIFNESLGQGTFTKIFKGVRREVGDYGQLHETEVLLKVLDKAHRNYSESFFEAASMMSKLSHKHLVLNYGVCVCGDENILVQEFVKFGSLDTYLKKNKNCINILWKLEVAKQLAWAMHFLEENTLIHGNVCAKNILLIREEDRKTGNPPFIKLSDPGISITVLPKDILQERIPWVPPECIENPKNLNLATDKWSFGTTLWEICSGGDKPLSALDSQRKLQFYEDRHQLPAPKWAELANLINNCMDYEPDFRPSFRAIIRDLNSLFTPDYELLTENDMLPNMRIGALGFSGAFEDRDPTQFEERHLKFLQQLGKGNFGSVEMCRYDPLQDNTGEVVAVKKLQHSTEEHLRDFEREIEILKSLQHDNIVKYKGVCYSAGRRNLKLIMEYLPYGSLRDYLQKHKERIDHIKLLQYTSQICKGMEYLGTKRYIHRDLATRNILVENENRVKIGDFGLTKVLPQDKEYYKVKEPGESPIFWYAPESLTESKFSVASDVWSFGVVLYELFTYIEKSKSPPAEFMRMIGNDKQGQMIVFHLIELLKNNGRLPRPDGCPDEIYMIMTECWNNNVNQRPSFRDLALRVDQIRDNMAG
# [3] = target: Tyrosine-protein kinase JAK2 (Homo sapiens) (UniProt O60674); settings: at 10 µM
# [4] = target: T2, Tyrosine-protein kinase JAK3 (Homo sapiens) (UniProt P52333); settings: at 1 µM
# T2 sequence (whole entry): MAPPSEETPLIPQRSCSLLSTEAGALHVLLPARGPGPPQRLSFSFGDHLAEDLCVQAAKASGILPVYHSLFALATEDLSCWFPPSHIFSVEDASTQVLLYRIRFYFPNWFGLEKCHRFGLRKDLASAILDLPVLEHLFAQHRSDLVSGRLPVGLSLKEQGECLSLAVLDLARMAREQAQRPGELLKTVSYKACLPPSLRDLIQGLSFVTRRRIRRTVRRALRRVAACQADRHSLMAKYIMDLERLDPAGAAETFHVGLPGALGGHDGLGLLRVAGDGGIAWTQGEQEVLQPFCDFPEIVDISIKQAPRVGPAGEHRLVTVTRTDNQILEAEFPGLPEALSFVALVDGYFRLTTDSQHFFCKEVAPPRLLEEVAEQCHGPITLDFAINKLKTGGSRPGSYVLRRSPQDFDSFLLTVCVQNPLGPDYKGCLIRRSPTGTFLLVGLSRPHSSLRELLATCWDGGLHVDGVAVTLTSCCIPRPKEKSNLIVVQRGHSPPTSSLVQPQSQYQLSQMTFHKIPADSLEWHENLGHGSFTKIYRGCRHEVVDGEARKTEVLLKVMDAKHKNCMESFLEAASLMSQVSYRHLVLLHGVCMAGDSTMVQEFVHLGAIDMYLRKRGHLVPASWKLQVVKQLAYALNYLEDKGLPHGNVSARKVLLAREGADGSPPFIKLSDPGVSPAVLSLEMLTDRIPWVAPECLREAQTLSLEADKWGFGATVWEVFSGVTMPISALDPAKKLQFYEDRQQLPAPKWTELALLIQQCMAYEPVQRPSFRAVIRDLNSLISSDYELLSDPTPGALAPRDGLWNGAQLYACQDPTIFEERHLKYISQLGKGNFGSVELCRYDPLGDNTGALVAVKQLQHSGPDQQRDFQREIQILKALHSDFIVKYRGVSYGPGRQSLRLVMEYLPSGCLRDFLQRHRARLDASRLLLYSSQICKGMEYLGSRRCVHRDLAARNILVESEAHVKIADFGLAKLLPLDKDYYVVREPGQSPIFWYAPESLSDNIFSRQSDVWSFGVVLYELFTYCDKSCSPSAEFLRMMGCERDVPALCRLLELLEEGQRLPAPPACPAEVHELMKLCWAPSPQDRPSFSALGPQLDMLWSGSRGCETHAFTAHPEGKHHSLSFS
# [5] = target: T2, Tyrosine-protein kinase JAK3 (Homo sapiens); settings: at 10 µM
# [6] = target: Mitogen-activated protein kinase 8 (Homo sapiens) (UniProt P45983); settings: at 1 µM
# Sequence of Mitogen-activated protein kinase 8 (Homo sapiens) (P45983 whole entry): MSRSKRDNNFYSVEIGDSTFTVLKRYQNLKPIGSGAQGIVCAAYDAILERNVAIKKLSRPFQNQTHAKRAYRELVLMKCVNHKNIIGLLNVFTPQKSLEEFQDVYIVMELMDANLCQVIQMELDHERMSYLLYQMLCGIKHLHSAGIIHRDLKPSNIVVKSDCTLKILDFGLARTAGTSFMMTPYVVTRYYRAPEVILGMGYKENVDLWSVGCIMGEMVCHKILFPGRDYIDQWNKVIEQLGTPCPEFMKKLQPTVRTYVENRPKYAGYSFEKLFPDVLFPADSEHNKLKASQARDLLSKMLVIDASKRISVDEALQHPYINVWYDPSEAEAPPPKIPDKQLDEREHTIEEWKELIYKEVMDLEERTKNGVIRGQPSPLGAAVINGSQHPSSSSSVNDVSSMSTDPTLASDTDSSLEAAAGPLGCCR
# [7] = target: Mitogen-activated protein kinase 8 (Homo sapiens) (UniProt P45983); settings: at 10 µM
# [8] = target: Mitogen-activated protein kinase 10 (Homo sapiens) (UniProt P53779); settings: at 1 µM
# Sequence of Mitogen-activated protein kinase 10 (Homo sapiens) (P53779 whole entry): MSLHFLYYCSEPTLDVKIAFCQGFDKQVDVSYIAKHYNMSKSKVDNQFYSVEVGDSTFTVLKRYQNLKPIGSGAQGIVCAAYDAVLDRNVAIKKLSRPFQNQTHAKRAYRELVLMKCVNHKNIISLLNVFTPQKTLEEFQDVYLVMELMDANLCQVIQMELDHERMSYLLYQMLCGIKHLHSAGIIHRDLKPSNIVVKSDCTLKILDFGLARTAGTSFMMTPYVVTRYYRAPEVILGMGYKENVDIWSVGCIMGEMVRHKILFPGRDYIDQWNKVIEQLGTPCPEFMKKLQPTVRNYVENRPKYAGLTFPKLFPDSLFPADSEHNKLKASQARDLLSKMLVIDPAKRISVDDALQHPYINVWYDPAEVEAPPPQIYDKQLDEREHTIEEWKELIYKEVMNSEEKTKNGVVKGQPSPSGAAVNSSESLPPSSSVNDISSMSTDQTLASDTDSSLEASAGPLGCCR
# [9] = target: Mitogen-activated protein kinase 9 (Homo sapiens) (UniProt P45984); settings: at 1 µM
# Sequence of Mitogen-activated protein kinase 9 (Homo sapiens) (P45984 whole entry, looked up): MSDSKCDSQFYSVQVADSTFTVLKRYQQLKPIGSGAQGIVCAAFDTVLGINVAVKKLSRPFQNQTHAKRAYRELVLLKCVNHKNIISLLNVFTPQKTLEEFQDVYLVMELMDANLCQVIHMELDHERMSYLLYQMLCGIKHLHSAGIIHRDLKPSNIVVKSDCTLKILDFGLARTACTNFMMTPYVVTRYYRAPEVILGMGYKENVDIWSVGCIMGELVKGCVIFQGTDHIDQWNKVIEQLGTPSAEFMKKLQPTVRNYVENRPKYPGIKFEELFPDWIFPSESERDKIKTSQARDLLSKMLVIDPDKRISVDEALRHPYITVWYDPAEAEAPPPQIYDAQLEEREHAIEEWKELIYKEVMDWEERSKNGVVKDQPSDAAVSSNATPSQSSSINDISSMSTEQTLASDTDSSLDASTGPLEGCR
# [10] = target: Mitogen-activated protein kinase 9 (Homo sapiens) (UniProt P45984); settings: at 10 µM
SMILES,residual activity [1] [%],residual activity [2] [%],residual activity [3] [%],residual activity [4] [%],residual activity [5] [%],residual activity [6] [%],residual activity [7] [%],residual activity [8] [%],residual activity [9] [%],residual activity [10] [%]
O=S(=O)(NCCNC/C=C/c1ccc(Br)cc1)c1cccc2cnccc12,100,–,–,–,–,–,–,–,–,–
COc1cc2ncnc(Nc3cccc(Cl)c3)c2cc1OC,105,123,86,109,118,112,122,73,–,–
CCCCc1c(-c2ccc(O)cc2)[nH]c2nccnc12,38,62,63,80,26,–,–,56,97,98
O=c1cc(N2CCNCC2)oc2c(-c3ccccc3)cccc12,93,–,101,94,78,–,84,73,–,97
CCCCc1c(-c2ccc(OC)cc2)[nH]c2nccnc12,92,71,49,81,86,105,–,48,91,109
CCN(CC)CCNC(=O)c1c(C)[nH]c(/C=C2\C(=O)Nc3ccc(Cl)cc32)c1C,2,72,20,62,16,97,82,80,–,–
CN(C)S(=O)(=O)c1ccc2c(c1)/C(=C/c1cc3c([nH]1)CCCC3)C(=O)N2,22,67,25,66,48,99,94,89,–,–
COc1ccc2c(c1)c(C1=C(c3c[nH]c4ccccc34)C(=O)NC1=O)cn2CCCN(C)C,79,114,81,102,50,104,57,74,111,–
Cn1sc(=O)n(Cc2ccccc2)c1=O,83,91,98,–,–,89,88,75,91,93
c1ccc(-c2cnc(Nc3ccc(OCCN4CCCC4)cc3)s2)cc1,30,111,105,–,–,112,70,80,–,–
CC(C)(C)n1nc(Cc2cccc3ccccc23)c2c(N)ncnc21,106,101,121,99,100,108,78,28,108,78
O=C(c1cc2cc(O)ccc2[nH]1)c1cc2cc(O)ccc2[nH]1,16,–,–,64,17,–,–,51,–,–
CSc1nc(-c2ccc(F)cc2)c(-c2ccnc(NC(C)c3ccccc3)c2)[nH]1 (stereo unspecified),53,–,–,–,–,90,32,4,39,-6
CCOC(=O)c1c(C)[nH]c(/C=C2\C(=O)Nc3ccccc32)c1C,99,92,100,–,–,–,–,–,–,–
O=c1cc(N2CCOCC2)oc2c1ccc1ccccc12,94,–,–,100,108,103,87,–,110,97
COc1cc2c(cc1OC)-c1n[nH]c(Nc3cccc(F)c3)c1C2,41,–,108,–,114,–,–,53,101,69
O=C(Nc1nc2ccccc2n1CCN1CCOCC1)c1cccc([N+](=O)[O-])c1,52,24,40,85,69,–,–,–,–,–
CCCC(=O)Oc1ccc2[nH]c(C(=O)c3cc4ccccc4[nH]3)cc2c1,101,103,100,–,–,94,81,69,–,89
Nc1ncnc2[nH]nc(Nc3ccc(F)cc3)c12,78,103,93,101,90,105,93,98,92,93
O=C(CCCc1ccc(-c2ccccc2F)cc1)Nc1ccc(O)cc1,98,108,111,104,104,99,98,109,93,99
CC(C)c1nn(-c2c(Cl)cccc2Cl)c2nc(Cc3ccc(OCCO)cc3)[nH]c(=O)c12,96,85,100,103,106,–,94,81,99,86

SMILES,residual activity [1] [%],residual activity [2] [%],residual activity [3] [%],residual activity [4] [%],residual activity [5] [%],residual activity [6] [%],residual activity [7] [%],residual activity [8] [%],residual activity [9] [%],residual activity [10] [%]
Nc1ncnc2c1c(-c1ccc(Oc3ccccc3)cc1)cn2C1CCCC1,4,96,124,91,65,100,64,77,104,92
Nc1ncnc2c1cnn2-c1ccccc1,97,126,93,–,–,–,–,78,–,95
CC(C)(C)c1nc2c3ccc(F)cc3c3c(=O)[nH]ccc3c2[nH]1,66,-1,1,1,1,32,9,-2,–,–
NC(=O)Nc1sc(-c2ccc(F)cc2)cc1C(N)=O,1,4,0,42,5,94,52,60,84,67
COc1cc2nccc(Oc3ccc(NC(=S)NC(=O)c4ccccc4C)cc3)c2cc1OC,48,–,–,86,92,95,78,69,–,87
Nc1nc(Nc2ccc(S(N)(=O)=O)cc2)nn1C(=O)c1c(F)cccc1F,40,11,0,7,1,–,–,51,102,48
Cn1c2ccccc2c2c3c(c4c5ccccc5n(CCC#N)c4c21)CNC3=O,4,4,3,1,2,–,31,7,–,73
N#C/C(=C\c1ccc(O)c(O)c1)C(=O)NCc1ccccc1,104,–,–,–,–,–,–,–,–,–
COc1ccc(COc2ccc(Cc3cnc(N)nc3N)cc2OC)cc1,99,–,–,–,–,–,–,–,–,–
O=C1NC(=O)c2c1c1c3ccccc3[nH]c1n1cncc21,44,97,93,83,58,89,75,25,67,49
O=C1NC(=O)C(c2cn(CCCO)c3ncccc23)=C1c1cnccn1,91,–,–,–,–,–,–,89,96,80
N#C/C(=C1/Nc2ccccc2S1)c1ccnc(NCCc2cccnc2)n1,–,–,–,95,48,67,55,–,–,–
N#Cc1c(NC(=O)c2cccc3ccccc23)sc2c1CCCC2,–,–,92,–,–,–,–,8,58,74
O=C1NC(=O)C(c2cn(CCCn3ccnc3)c3ccccc23)=C1Nc1ccccc1,–,103,39,15,2,109,79,–,110,80
CCN1/C(=C/C(C)=O)Sc2ccc(OC)cc21,–,–,–,–,–,–,–,65,–,–
COc1ccc(CNC(=O)Nc2ncc([N+](=O)[O-])s2)cc1,–,–,–,–,–,–,–,65,–,–
O=C(O)/C=C/c1cc(Br)c(Br)c(Br)c1Br,–,87,58,102,34,108,72,99,100,72
NC(=O)c1ccc(-c2nc(-c3ccc4c(c3)OCCO4)c(-c3ccccn3)[nH]2)cc1,–,–,–,–,–,117,87,–,–,–
Cc1cc(C)c(/C=C2\C(=O)Nc3ccccc32)[nH]1,–,–,–,–,–,–,–,–,102,101
COc1ccc(Cl)cc1NC(=O)Nc1cc(C)nc2ccccc12,–,124,155,–,145,–,–,85,–,–
CC(C)[C@H](CO)Nc1nc(Nc2cc(N)cc(Cl)c2)c2ncn(C(C)C)c2n1,–,–,–,–,87,–,–,82,–,–

SMILES,residual activity [1] [%],residual activity [2] [%],residual activity [3] [%],residual activity [4] [%],residual activity [5] [%],residual activity [6] [%],residual activity [7] [%],residual activity [8] [%],residual activity [9] [%],residual activity [10] [%]
CCOc1nc(NC(=O)Cc2cc(OC)ccc2OC)cc(N)c1C#N,–,–,–,–,–,-16,-6,-2,-1,-11
CN([C@@H](Cc1ccc(OS(=O)(=O)c2cccc3cnccc23)cc1)C(=O)N1CCN(c2ccccc2)CC1)S(=O)(=O)c1cccc2cnccc12,–,–,–,–,83,–,–,76,114,114
NCCNc1ncc(C(N)=O)c(Nc2cccc(C(F)(F)F)c2)n1,–,–,–,116,106,–,–,79,103,76
O=C1Cc2c([nH]c3ccc(Br)cc23)-c2ccccc2N1,–,100,71,–,71,95,88,–,87,97
O=C1Nc2ccccc2/C1=C\c1c(Cl)[nH]c2ccccc12,–,–,–,–,85,–,–,83,–,76
Nc1n[nH]c2nc3ccccc3nc12,–,98,91,–,–,–,–,80,100,84
O=C(NC(NC(=S)Nc1ccc(F)c([N+](=O)[O-])c1)C(Cl)(Cl)Cl)C(c1ccccc1)c1ccccc1 (stereo unspecified),–,–,–,–,78,–,102,92,–,–
O=C1Nc2ccc(Cl)cc2/C1=C/c1cc(Cl)c(O)c(Cl)c1,–,98,69,75,28,95,69,64,–,–
O=C1NC(=O)C(c2c[nH]c3ccccc23)=C1c1c[nH]c2ccccc12,–,–,33,43,6,–,35,56,–,–
O=C1C(Cl)=C(N2C(=O)CCC2=O)C(=O)c2ccccc21,–,–,–,100,89,96,86,88,89,102
CC(C)N(CCC(=O)c1ccc2ccccc2c1)Cc1ccccc1,–,–,–,78,45,–,57,80,–,86
Nc1nccc(-c2c(-c3ccc(F)cc3)ncn2C2CCNCC2)n1,–,–,–,120,118,–,–,69,–,–
COc1cc2nccc(Oc3ccc(NC(=O)Nc4cc(C)on4)c(Cl)c3)c2cc1OC,–,–,–,100,48,120,109,–,–,–
O=C(Nc1ccc(Cl)cc1)c1ccccc1NCc1ccncc1,–,129,74,–,–,120,129,72,–,–
O=c1c(-c2ccc(F)cc2)c(-c2ccncc2)[nH]n1-c1ccc(Cl)cc1,–,–,–,–,–,–,–,-2,7,-10
Oc1cccc(-c2nc(N3CCOCC3)c3oc4ncccc4c3n2)c1,–,–,–,–,–,–,77,91,–,–
O=c1cc(N2CCOCC2)oc2c(-c3ccccc3)cccc12,–,–,–,–,–,–,79,70,–,–
Fc1ccc(-c2nc3n(c2-c2ccncc2)CCS3)cc1,–,99,100,–,–,–,81,14,73,20
COc1ccc(-c2cnc3c(-c4ccsc4)cnn3c2)cc1,–,–,–,–,92,–,–,88,100,100
O=C(c1ccccc1)c1ccc(N2CCOCC2)cc1O,–,92,99,91,82,116,–,83,–,–
O=C1Cc2c([nH]c3ccc([N+](=O)[O-])cc23)-c2ccccc2N1,–,–,106,101,101,109,–,70,104,101
